Measurements: PubChem BioAssay (Tox21)
Inconclusive results are not listed. Where a call stands in place of a potency, no number is given. Active and inactive are the calls of the source. Calls follow the shape of the dose curve; as a rule, active = well fitted inhibition curve with a large enough effect in the signal ratio in the repeat runs (not every such curve was filed as active); inconclusive = weak or mixed curves, or effect the other way; inactive = no such curve, though single readings can be large or run the other way; the % refers to the signal ratio. Non-standard residues stand in square brackets, D forms with d. Residues, ends and D or L forms follow the SMILES beside them. pGlu = O=C1CC[C@@H](C(=O)O)N1; Thz = O=C(O)[C@@H]1CSCN1

Target: Glucocorticoid receptor (Homo sapiens) (UniProt P04150)
Assay: qHTS assay to identify small molecule antagonists of the glucocorticoid receptor (GR) signaling pathway (AID 720692)
Conditions: GR-bla HeLa, beta-lactamase FRET ratio, dexamethasone-stimulated, 18 h; series mostly up to 58.5 µM
Source text: U.S. Tox21 Program National Center for Advancing Translational Sciences [NCATS] NIH Chemical Genomics Center [NCGC] U.S. Environmental Protection Agency [EPA] National Institutes of Environmental Health Sciences [NIEHS] National Toxicology Program [NTP] U.S. Food and Drug Administration [FDA] Tox21 Assay Overview: The Glucocorticoid receptor (GR) is one of the members of the nuclear receptor family of ligand-dependent transcription factors. GR plays a critical role in carbohydrate, protein and lipid metabolisms and programmed cell death. CellSensor GR-bla HeLa cell line (Invitrogen) contains a beta-lactamase reporter gene under the control of the glucocorticoid response element stably integrated into HeLa cells, a cervical cancer cell line that expresses glucocorticoid receptor. The activation of the reporter gene under culture conditions can be detected by fluorescence intensity. This cell line has been used to screen the Tox21 10K compound library and to identify the compounds that inhibit the GR signaling.
Tox21 Assay Protocol Summary: The GR-bla HeLa cells were dispensed at 1500 cells/5 ul/well in 1536-well black wall/clear bottom plates using a Multidrop Combi (ThermoFisher Scientific, Waltham, MA) dispenser. After the assay plates were incubated at a 37 C/5% CO2 incubator for 4 hours, 23 nL of compounds dissolved in DMSO, positive controls or DMSO only was transferred to the assay plate by a pintool station (Kalypsys, San Diego, CA), followed by addition of 1 uL of dexamethasone (5 nM, final concentration in the well). The plates were incubated at 37 C for 18 hours. After 1 uL of LiveBLAzerTM B/G FRET substrate was added using a Flying Reagent Dispenser (Aurora Discovery, San Diego, CA), the plates were incubated at room temperature for 2 hours, and fluorescence intensity was measured by an Envision plate reader (PerkinElmer, Shelton, CT).
Potency is read from the fitted curve at half-maximal effect.

Sequence of Glucocorticoid receptor (Homo sapiens) (P04150 whole entry, looked up): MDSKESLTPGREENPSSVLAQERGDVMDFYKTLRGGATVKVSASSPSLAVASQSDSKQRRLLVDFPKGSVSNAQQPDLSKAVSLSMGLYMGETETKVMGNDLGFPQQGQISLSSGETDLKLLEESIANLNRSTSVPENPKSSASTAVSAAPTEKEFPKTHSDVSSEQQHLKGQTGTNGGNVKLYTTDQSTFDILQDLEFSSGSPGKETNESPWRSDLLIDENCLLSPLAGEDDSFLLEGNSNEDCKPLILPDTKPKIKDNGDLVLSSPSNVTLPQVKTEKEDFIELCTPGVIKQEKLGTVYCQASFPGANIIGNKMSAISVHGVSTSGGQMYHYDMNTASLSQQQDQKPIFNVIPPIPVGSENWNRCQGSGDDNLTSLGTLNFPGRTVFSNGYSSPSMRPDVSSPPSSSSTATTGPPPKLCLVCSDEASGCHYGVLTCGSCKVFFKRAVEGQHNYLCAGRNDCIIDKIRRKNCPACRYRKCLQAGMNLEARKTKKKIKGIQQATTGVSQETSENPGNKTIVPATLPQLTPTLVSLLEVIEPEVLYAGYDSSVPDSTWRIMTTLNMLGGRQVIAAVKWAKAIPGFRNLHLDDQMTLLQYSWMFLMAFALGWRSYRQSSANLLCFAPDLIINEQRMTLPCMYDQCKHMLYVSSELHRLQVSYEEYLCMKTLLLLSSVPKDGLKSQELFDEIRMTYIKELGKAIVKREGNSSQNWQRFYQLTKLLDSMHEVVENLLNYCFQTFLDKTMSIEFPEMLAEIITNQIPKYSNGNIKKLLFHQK

Compound | Potency
C[C@]12CC[C@@H]3c4ccc(OS(=O)(=O)O)cc4CC[C@H]3[C@@H]1CCC2=O | inactive
CCCc1ccc(C(=O)O)cc1 | inactive
COC(=O)C1=C(C)NC(C)=C(C(=O)O[C@H]2CCN(Cc3ccccc3)C2)[C@H]1c1cccc([N+](=O)[O-])c1 | 23.9 µM (active)
CC1(C)S[C@@H]2[C@H](NC(=O)Cc3ccccc3)C(=O)N2[C@H]1C(=O)O | inactive
CCCCCCCCCCCCCCCCCC(=O)OC[C@@H](O)[C@H]1OC[C@H](O)[C@H]1O | inactive
CN=C(NC)NCc1ccccc1 | inactive
COC(=O)C1=C(C#N)NC(C)=C(C(=O)OC(C)C)C1c1cccc([N+](=O)[O-])c1 (stereo not given) | 19 µM (active)
O=C(O)c1cc(N=Nc2ccc(O)c(C(=O)O)c2)ccc1O | inactive
O=C1CC[C@@H](C(=O)N2CSC[C@H]2C(=O)O)N1 ([pGlu]-[Thz]-OH) | inactive
CO[C@@H]1[C@@H](O[C@@H]2O[C@H](C)[C@@H](O[C@H]3C[C@@](C)(O)[C@@H](OC(=O)CC(C)C)[C@H](C)O3)[C@H](N(C)C)[C@H]2O)[C@@H](CC=O)C[C@@H](C)[C@@H](O)/C=C/C=C/C[C@@H](C)OC(=O)C[C@H]1O | inactive
C=CCCCCCCCCC(=O)OC | inactive
NNc1nnc(Cc2ccncc2)c2ccccc12 | inactive
CN1c2c(nc(N)[nH]c2=O)NCC1CNc1ccc(C(=O)NC(CCC(=O)O)C(=O)O)cc1 (stereo not given) | inactive
CC(C)(S)[C@@H](N)C(=O)O | inactive
O=P(O)(O)OC(Cn1cncn1)(Cn1cncn1)c1ccc(F)cc1F | inactive
O=C1O[C@H]2[C@H](O)[C@@H]1OC(O)[C@H]2O (stereo not given in full) | inactive
CCOC(=O)[C@H](CCc1ccccc1)N[C@H]1CCCN2CCC[C@@H](C(=O)O)N2C1=O | inactive
O=C1NCCN1c1ncc([N+](=O)[O-])s1 | inactive
CC(C)[C@H](N)C(=O)OCC(CO)OCn1cnc2c(=O)[nH]c(N)nc21 (stereo not given in full) | inactive

Compound | Potency
Cc1ncc(C[n+]2csc(CCOP(=O)(O)OP(=O)(O)O)c2C)c(N)n1 | inactive
COC(F)(F)C(Cl)Cl | inactive
O=C(O)c1ccc(OCCn2ccnc2)cc1 | inactive
CCCCCCCCCCCCCCCCCC[N+](C)(C)CCC[Si](OC)(OC)OC | inactive
O=c1[nH]cnc2[nH]cc(CN3CCCCC3)c12 | inactive
C[N+]1(C)[C@@H]2CC(OC(=O)C(O)(c3cccs3)c3cccs3)C[C@H]1[C@@H]1O[C@@H]12 (stereo not given in full) | inactive
CC(=O)N(CC(C)C(=O)O)c1c(I)cc(I)c(N)c1I (stereo not given) | inactive
CC[C@H](C)[C@@H]1NC(=O)[C@H](Cc2ccc(O)cc2)NC(=O)[C@@H](N)CSSC[C@@H](C(=O)N2CCC[C@H]2C(=O)N[C@@H](CC(C)C)C(=O)NCC(N)=O)NC(=O)[C@H](CC(N)=O)NC(=O)[C@H](CCC(N)=O)NC1=O | inactive
CCCCC/C=C\CCC(=O)N[C@H]1[C@H](Oc2c3cc4cc2Oc2ccc(cc2Cl)[C@@H](O[C@@H]2O[C@H](CO)[C@@H](O)[C@H](O)[C@H]2NC(C)=O)[C@@H]2NC(=O)[C@H](NC(=O)[C@@H]4NC(=O)[C@H]4NC(=O)[C@@H](Cc5ccc(c(Cl)c5)O3)NC(=O)[C@H](N)c3ccc(O)c(c3)Oc3cc(O)cc4c3)c3ccc(O)c(c3)-c3c(O[C@H]4O[C@H](CO)[C@@H](O)[C@H](O)[C@@H]4O)cc(O)cc3[C@@H](C(=O)O)NC2=O)O[C@H](CO)[C@@H](O)[C@@H]1O | inactive
CCC(c1ccccc1)c1noc(CCN(CC)CC)n1 (stereo not given) | inactive
Nc1ncnc2c1ncn2CCOCP(=O)(O)O | inactive
CO[C@@H]1[C@@H](O[C@@H]2O[C@H](C)[C@@H](O[C@H]3C[C@@](C)(O)[C@@H](O)[C@H](C)O3)[C@H](N(C)C)[C@H]2O)[C@@H](CC=O)C[C@@H](C)[C@@H](O[C@@H]2CC[C@H](N(C)C)[C@@H](C)O2)/C=C/C=C/C[C@@H](C)OC(=O)C[C@H]1O | inactive
CC(=O)c1ccc2c(c1)N(CCCN1CCN(CCO)CC1)c1ccccc1S2 | inactive
COc1ccccc1N1CCN(CCCC(=O)c2ccc(F)cc2)CC1 | inactive
CCCC(=O)Nc1c(I)cc(I)c(CC(CC)C(=O)O)c1I (stereo not given) | inactive
O=C(O)C1CCCN1 (stereo not given) | inactive
CN(C)C(=O)CCSC(SCCC(=O)O)c1cccc(/C=C/c2ccc3ccc(Cl)cc3n2)c1 (stereo not given) | 8.49 µM (active)
COCC(=O)Nc1cc(Sc2ccccc2)ccc1N=C(NC(=O)OC)NC(=O)OC | inactive
CN(C)CC/C=C1/c2ccccc2CSc2ccccc21 | inactive
COc1cc2c(cc1OC)[C@@H](c1ccccc1)CN(C)CC2 | inactive
